The values below come from the supplement of paper PMC10849652.

The full data set covers some 8,800 targets. This sample favours those with a hit. About 0.5% of all pairs of compound and target were hits. Unmarked numbers belong to inactive results.

Assay in all cases: log2 fold change, soluble protein after heating vs DMSO (PISA); higher = thermal stabilisation; K562 lysate, 10 uM; active = over 0.2 and 3.5 SD of the protein, either way, in both replicates (recomputed)
Compound in test [1]: CC1=C2C(=CC=C1)N=C(N(C2=O)C3=CC=CC=C3C)CN4C=NC5=C(N=CN=C54)N
In a few lines: (§1)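 K562 pellets were dounce-homogenised in PBS pH 7.4 containing 1 mM MgCl2, and the crude extract, at 1 mg/mL protein, was exposed to 10 μM compound for 30 min. Aliquots were heated for 3 min across 48°C-58°C, pooled, brought to 0.5% NP-40 at 4°C and spun at 21,000xg for 90 min, with the supernatant taken as soluble protein. TMTpro 16plex LC-MS/MS with equalised channel sums quantified that protein. Values are log-two fold changes in thermal stability relative to solvent controls, taken from duplicates.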

Compound in test [2]: Cc1sc2c(c1C)C(c1ccc(Cl)cc1)=N[C@@H](CC(=O)OC(C)(C)C)c1nnc(C)n1-2
The method, boiled down: as §1

Compound in test [3]: c1ccc([C@@H]2C[C@H]2NC2CCNCC2)cc1
In a few lines: as §1

Compound in test [4]: C1=CC=C(C=C1)[C@H](COC2=CC3=C(C=C2)NC(=O)N3)NC(=O)C4=CC=CN(C4=O)CC5=CC(=C(C=C5)F)F
In a few lines: as §1

Compound in test [5]: CC1=C(SC2=C1C(=N[C@H](C3=NN=C(N32)C)CC(=O)N)C4=CC=C(C=C4)Cl)C
The method, boiled down: as §1

Chain of UniProt Q5T3J3 (Q5T3J3 whole entry, looked up): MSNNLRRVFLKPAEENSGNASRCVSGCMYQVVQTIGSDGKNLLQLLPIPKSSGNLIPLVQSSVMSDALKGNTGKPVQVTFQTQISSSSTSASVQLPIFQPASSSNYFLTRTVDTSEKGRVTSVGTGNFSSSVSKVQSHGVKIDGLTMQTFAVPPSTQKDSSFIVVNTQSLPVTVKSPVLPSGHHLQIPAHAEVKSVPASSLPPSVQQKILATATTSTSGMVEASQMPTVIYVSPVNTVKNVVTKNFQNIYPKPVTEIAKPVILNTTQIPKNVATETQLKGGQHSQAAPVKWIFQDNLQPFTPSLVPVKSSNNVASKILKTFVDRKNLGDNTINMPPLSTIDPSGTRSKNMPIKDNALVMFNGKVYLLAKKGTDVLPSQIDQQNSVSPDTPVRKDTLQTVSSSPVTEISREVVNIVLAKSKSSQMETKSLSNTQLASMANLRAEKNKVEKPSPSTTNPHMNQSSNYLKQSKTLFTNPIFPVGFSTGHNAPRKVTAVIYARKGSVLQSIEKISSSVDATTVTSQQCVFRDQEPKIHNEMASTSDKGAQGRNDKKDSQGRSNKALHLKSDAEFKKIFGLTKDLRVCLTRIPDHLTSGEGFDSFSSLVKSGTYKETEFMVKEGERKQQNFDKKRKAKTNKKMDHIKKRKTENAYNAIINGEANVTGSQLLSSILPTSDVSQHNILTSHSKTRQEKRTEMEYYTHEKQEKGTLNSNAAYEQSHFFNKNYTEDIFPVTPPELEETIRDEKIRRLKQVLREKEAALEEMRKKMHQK
Chain of UniProt Q8TC05 (Q8TC05 whole entry, looked up): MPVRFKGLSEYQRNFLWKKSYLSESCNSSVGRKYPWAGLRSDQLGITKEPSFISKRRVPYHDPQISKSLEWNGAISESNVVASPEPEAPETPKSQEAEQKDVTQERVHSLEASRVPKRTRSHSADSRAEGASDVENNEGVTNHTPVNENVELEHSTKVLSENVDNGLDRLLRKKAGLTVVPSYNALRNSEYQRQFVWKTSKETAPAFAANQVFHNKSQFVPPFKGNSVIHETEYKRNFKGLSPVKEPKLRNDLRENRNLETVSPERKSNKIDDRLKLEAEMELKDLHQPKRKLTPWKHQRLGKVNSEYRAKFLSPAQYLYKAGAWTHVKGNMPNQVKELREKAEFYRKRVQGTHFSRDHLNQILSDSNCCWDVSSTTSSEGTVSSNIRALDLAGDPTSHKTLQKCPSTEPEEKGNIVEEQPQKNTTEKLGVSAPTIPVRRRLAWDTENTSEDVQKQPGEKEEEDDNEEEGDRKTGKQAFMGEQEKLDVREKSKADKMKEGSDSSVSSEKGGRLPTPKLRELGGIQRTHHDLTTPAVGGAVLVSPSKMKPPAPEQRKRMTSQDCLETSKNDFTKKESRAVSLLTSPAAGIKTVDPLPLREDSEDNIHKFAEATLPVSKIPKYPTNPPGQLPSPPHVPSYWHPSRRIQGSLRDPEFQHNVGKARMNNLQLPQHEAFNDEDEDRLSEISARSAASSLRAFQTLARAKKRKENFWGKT
Chain of UniProt Q9Y2E5 (Q9Y2E5 whole entry, looked up): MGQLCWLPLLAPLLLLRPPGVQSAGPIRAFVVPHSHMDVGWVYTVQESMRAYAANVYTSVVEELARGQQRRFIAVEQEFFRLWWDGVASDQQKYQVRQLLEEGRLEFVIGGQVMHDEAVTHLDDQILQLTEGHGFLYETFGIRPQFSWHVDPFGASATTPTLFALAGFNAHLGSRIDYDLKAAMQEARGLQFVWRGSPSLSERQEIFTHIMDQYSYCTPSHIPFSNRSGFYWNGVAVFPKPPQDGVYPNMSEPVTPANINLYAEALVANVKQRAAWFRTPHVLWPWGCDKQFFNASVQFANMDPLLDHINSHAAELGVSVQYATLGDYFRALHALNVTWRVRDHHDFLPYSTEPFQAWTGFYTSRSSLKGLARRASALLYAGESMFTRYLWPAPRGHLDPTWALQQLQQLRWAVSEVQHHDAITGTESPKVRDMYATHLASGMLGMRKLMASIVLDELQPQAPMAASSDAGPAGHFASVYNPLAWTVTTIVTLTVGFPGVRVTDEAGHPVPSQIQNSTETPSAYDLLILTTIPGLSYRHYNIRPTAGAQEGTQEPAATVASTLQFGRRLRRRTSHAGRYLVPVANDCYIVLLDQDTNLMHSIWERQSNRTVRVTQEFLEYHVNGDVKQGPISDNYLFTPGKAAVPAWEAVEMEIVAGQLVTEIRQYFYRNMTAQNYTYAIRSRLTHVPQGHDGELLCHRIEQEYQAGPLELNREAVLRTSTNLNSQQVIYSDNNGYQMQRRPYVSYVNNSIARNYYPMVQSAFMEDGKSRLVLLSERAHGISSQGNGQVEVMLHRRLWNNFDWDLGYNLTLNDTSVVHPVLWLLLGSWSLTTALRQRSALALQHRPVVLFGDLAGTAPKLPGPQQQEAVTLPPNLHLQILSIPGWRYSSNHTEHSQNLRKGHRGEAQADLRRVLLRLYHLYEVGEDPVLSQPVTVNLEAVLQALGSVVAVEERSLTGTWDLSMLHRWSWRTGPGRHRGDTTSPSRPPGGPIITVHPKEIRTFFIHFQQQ
Chain of UniProt P08473 (P08473 whole entry, looked up): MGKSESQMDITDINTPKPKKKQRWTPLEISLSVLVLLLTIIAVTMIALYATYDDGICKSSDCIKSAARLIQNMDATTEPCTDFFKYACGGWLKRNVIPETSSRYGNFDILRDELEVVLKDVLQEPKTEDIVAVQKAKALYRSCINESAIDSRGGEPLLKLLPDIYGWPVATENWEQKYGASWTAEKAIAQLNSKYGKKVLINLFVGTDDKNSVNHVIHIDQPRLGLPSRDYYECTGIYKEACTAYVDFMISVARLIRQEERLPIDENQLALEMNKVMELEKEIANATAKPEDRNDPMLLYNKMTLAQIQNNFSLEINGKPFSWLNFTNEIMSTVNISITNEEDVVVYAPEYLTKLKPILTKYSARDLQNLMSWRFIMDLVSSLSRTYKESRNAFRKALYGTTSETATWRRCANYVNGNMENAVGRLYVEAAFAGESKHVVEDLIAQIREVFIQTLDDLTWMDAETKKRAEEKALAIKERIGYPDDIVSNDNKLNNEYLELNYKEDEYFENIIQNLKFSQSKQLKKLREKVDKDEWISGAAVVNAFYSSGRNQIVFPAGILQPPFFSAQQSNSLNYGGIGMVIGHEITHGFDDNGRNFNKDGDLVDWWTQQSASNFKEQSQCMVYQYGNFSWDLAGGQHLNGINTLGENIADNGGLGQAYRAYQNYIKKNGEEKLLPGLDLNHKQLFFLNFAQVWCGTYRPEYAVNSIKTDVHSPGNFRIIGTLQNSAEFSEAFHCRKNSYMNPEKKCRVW
Chain of UniProt O95819 (O95819 whole entry, looked up): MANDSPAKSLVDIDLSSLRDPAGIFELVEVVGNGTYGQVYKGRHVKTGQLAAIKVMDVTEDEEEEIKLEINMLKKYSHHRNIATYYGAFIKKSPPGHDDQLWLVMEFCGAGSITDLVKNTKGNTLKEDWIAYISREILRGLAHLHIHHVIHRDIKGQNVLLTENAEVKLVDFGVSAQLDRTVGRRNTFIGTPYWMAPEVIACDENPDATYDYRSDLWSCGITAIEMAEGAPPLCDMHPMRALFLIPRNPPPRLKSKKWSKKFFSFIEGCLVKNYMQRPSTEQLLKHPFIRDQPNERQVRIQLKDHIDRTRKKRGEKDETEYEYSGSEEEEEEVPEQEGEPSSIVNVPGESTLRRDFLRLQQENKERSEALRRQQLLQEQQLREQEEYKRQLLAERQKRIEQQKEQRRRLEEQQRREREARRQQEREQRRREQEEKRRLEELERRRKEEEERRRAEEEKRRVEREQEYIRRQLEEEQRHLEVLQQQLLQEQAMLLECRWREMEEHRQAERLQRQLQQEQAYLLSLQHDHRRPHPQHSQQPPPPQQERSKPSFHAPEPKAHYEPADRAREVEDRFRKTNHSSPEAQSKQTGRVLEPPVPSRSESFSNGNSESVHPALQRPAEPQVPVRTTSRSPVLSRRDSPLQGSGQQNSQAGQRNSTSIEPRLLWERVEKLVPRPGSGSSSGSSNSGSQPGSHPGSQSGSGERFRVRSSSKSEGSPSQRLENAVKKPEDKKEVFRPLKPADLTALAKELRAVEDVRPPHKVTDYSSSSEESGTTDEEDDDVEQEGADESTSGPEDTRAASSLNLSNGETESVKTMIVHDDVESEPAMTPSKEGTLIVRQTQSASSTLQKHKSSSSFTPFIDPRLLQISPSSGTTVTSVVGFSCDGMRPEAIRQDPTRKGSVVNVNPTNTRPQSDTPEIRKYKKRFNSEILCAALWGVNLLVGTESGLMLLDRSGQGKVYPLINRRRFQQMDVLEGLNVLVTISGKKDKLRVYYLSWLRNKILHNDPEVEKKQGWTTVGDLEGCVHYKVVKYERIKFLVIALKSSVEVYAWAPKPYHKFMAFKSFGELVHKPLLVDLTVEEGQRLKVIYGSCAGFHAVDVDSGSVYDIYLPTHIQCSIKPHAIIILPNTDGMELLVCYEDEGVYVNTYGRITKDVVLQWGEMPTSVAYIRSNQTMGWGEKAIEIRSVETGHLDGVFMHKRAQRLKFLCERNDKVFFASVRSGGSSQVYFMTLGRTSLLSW
Chain of UniProt Q9H204 (Q9H204 whole entry, looked up): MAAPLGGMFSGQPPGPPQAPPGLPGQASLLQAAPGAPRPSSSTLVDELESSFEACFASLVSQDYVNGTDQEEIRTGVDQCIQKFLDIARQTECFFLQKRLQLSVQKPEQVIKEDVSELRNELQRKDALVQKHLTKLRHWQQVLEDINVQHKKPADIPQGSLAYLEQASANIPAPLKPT

In the case of MDM1 (UniProt Q8TC05), the results for the log2 fold change in test [1], in test [2] and in test [3] were 0.018, -0.116 and -0.866 (active), respectively.

Regarding LRPPRC (UniProt H7C3W8), in test [1], the log2 fold change is 0.219.

On to MED28 (UniProt Q9H204), for which the log2 fold change is -0.032 in test [2] and 0.018 in test [3].

For the target MAPKAP1 (UniProt Q9BPZ7), the log2 fold change in test [2] is -0.048.

Take MRPL22 (UniProt Q9NWU5): the log2 fold change in test [3] is 0.019.

MAN2B2 (UniProt Q9Y2E5): the log2 fold change in test [4] is 0.087; in test [5], 0.086; in test [2], -0.007; in test [3], 0.255.

As to LRRIQ1 (UniProt Q96JM4), the log2 fold change in test [1] was -0.002.

Take LRRC9 (UniProt Q6ZRR7): the log2 fold change was 0.008 in test [1] and 0.209 in test [3].

Consider MAP4K4 isoform 6 (UniProt O95819), for which the log2 fold change in test [4] is 0.076; in test [5], 0.063; in test [2], -0.163.

In the case of MAP3K6 (UniProt O95382), in test [1], the log2 fold change is 0.012.

Consider MME (UniProt P08473), for which the log2 fold change in test [4] is -0.152; in test [5], 0.041; in test [2], 0.232; in test [3], -0.001.

In the case of MRPL27 (UniProt Q9P0M9), the log2 fold change in test [4] was 0.002; in test [5], -0.046; in test [2], -0.048; in test [3] it was 0.208.

On to LRIF1 (UniProt Q5T3J3), for which the log2 fold change is -0.072 in test [1], 0.048 in test [2] and -0.071 in test [3].

In the case of MEX3A (UniProt A1L020), the log2 fold change in test [1] is 0.15; in test [2], -0.073.

Consider KIF3C (UniProt O14782), for which the log2 fold change is 0.683 in test [1], -0.059 in test [2] and 0.022 in test [3].
